# Reference: ChEMBL document CHEMBL1961873, “Compounds: GSK PKIS; Assays: Nanosyn kinase panel” (2012)
# Experiments:
# [1] = target: Tyrosine-protein kinase SYK (Homo sapiens) (UniProt P43405); conditions: at 1 µM
# [2] = target: T1, Tyrosine-protein kinase Tec (Homo sapiens) (UniProt P42680); conditions: at 0.1 µM
# T1 sequence (whole entry): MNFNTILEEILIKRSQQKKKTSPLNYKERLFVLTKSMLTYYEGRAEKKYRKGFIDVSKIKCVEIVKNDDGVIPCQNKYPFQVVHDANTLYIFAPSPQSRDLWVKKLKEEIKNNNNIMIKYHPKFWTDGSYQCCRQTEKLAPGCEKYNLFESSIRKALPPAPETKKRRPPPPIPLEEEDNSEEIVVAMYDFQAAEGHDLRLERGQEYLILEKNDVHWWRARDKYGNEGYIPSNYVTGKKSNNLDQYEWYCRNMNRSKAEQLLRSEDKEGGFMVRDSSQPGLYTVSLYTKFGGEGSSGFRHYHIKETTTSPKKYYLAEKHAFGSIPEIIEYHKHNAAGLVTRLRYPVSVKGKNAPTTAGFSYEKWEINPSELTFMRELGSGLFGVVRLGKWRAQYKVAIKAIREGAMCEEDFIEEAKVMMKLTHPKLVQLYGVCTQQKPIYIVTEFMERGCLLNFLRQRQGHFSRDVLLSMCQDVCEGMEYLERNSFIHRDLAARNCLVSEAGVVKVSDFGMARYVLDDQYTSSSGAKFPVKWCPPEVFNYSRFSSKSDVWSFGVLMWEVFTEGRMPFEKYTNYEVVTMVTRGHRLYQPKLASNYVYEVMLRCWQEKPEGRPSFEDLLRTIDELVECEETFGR
# [3] = target: T1, Tyrosine-protein kinase Tec (Homo sapiens); conditions: at 1 µM
# [4] = target: Angiopoietin-1 receptor (Homo sapiens) (UniProt Q02763); conditions: at 0.1 µM
# Chain of Angiopoietin-1 receptor (Homo sapiens) (Q02763 whole entry): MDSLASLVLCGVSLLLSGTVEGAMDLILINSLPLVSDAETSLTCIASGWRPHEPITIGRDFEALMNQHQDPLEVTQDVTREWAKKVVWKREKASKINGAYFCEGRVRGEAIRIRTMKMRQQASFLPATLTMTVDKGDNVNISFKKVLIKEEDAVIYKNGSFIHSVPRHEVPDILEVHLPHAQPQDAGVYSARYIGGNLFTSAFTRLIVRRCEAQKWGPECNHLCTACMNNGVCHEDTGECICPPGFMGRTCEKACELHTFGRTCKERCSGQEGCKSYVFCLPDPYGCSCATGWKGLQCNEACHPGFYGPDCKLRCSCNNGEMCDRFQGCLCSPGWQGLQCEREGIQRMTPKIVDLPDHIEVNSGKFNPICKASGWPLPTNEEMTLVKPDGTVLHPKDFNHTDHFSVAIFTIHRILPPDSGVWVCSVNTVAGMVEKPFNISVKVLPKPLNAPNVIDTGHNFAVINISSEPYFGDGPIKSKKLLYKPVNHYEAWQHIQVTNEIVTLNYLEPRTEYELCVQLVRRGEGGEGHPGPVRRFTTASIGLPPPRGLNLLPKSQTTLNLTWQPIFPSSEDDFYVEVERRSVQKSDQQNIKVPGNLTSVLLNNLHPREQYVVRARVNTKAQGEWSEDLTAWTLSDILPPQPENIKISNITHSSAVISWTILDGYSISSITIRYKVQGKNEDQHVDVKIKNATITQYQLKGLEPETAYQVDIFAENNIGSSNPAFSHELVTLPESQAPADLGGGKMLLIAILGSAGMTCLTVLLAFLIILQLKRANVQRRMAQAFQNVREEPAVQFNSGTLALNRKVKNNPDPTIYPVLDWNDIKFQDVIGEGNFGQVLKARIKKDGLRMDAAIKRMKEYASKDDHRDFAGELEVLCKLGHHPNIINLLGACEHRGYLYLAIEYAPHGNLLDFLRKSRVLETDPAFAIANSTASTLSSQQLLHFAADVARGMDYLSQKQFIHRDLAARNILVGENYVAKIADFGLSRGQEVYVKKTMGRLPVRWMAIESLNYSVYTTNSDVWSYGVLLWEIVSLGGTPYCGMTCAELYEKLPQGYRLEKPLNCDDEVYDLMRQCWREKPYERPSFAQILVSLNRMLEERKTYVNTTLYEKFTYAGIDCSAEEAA
# [5] = target: Angiopoietin-1 receptor (Homo sapiens) (UniProt Q02763); conditions: at 1 µM
# [6] = target: T2, Non-receptor tyrosine-protein kinase TNK1 (Homo sapiens) (UniProt Q13470); conditions: at 0.1 µM
# T2 sequence (whole entry): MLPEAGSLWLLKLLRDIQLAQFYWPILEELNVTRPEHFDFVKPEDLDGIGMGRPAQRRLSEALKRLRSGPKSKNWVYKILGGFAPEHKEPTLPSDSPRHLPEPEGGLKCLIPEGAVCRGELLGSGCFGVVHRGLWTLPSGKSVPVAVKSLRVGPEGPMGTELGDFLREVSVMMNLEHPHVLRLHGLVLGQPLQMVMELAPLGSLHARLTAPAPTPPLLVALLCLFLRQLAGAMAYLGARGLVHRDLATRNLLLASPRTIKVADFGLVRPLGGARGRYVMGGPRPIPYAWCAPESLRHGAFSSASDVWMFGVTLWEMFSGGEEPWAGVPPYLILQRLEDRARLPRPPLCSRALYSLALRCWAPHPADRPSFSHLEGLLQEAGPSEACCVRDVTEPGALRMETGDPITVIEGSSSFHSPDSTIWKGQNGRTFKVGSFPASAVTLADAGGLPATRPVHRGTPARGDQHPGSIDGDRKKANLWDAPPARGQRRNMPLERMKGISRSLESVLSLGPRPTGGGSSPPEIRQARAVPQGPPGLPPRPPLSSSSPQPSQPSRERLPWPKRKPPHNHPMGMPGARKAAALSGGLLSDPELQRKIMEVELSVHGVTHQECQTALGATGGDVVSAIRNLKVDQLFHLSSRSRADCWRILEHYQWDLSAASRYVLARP
# [7] = target: T2, Non-receptor tyrosine-protein kinase TNK1 (Homo sapiens); conditions: at 1 µM
# [8] = target: Activated CDC42 kinase 1 (Homo sapiens) (UniProt Q07912); conditions: at 0.1 µM
# Chain of Activated CDC42 kinase 1 (Homo sapiens) (Q07912 whole entry, looked up): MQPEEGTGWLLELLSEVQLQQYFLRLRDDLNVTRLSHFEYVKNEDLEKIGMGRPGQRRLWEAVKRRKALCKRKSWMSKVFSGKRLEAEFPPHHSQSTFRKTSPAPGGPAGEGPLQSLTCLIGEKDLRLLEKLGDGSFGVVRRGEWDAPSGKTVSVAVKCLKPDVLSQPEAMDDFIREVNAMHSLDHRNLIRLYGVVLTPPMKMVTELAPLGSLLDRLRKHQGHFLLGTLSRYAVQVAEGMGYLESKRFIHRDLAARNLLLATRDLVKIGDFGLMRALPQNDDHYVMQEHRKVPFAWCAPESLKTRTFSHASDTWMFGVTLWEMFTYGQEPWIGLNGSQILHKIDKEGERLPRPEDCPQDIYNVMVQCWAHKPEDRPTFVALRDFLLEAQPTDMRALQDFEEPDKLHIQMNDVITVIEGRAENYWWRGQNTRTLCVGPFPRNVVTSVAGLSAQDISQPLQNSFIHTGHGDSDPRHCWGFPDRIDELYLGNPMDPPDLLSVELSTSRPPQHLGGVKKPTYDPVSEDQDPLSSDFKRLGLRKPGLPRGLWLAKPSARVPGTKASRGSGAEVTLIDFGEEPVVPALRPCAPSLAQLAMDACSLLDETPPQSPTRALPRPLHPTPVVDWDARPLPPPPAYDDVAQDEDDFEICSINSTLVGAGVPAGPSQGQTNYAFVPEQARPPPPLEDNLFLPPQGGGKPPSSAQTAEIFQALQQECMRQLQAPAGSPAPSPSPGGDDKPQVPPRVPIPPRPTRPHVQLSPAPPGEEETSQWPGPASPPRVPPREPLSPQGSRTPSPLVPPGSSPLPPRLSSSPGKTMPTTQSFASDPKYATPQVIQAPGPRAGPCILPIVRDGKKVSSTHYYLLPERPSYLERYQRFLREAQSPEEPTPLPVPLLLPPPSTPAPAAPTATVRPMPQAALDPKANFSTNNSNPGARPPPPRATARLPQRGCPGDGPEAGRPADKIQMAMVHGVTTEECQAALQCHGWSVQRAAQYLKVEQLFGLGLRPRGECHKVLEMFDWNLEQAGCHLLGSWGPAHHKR
# [9] = target: Activated CDC42 kinase 1 (Homo sapiens) (UniProt Q07912); conditions: at 1 µM
# [10] = target: High affinity nerve growth factor receptor (Homo sapiens) (UniProt P04629); conditions: at 0.1 µM;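 further: each value is a mean of replicate percent inhibition readings against TRKA kinase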
# Chain of High affinity nerve growth factor receptor (Homo sapiens) (P04629 33-796 limits assumed): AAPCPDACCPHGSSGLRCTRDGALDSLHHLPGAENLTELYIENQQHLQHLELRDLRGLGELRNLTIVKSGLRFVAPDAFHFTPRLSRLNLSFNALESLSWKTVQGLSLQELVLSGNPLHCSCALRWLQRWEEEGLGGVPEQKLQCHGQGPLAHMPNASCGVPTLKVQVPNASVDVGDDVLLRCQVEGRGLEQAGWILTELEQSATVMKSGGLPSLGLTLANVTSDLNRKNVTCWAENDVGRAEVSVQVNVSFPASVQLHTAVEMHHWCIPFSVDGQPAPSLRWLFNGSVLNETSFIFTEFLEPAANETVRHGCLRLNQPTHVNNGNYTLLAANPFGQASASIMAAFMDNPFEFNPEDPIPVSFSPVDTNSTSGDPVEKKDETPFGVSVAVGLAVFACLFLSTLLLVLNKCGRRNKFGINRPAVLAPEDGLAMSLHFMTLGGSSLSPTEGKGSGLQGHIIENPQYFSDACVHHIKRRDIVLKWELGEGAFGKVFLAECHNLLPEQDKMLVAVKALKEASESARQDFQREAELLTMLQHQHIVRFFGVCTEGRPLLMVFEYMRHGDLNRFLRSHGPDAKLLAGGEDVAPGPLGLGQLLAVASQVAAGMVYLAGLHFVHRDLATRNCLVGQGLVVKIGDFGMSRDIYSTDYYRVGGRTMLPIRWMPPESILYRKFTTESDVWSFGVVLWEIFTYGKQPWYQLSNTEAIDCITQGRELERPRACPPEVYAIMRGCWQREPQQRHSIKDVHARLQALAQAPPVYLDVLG
SMILES,inhibition [1] [%],inhibition [2] [%],inhibition [3] [%],inhibition [4] [%],inhibition [5] [%],inhibition [6] [%],inhibition [7] [%],inhibition [8] [%],inhibition [9] [%],inhibition [10] [%]
COc1ccc2cc(-c3c(-c4ccncc4)nc(-c4ccc([S+](C)[O-])cc4C)n3C)ccc2c1 (stereo not given),0.6,0.44,0.84,76.9,82.2,-3.02,12.5,-0.21,0.9,0.64
Fc1ccc(-c2nc3n(c2-c2ccncc2)CCS3)cc1,2.02,0.9,2.31,3.17,5.76,1.24,-1.81,0.78,0.1,2.38
O=C(Nc1n[nH]c2cc(-c3cc(F)ccc3F)ccc12)C1CC1,1.24,2.72,4.04,3.35,9.26,1.68,7.03,-0.01,-0.8,3.75
Fc1ccc(-c2ncn(C3CCNCC3)c2-c2ccnc(Oc3ccc(F)c(F)c3)n2)cc1,-2.3,-2.35,0.11,0.38,3.09,0.22,4.28,-0.47,-0.07,2.3
C[C@@H](Oc1cc(-n2cnc3ccc(OC4CCN(C)CC4)cc32)sc1C(N)=O)c1ccccc1Cl,2.16,2.27,1.73,7.19,11.9,3.41,18.1,-0.17,1.13,2.29
NS(=O)(=O)c1ccc(N/N=C2\C(=O)Nc3ccc(C(=O)NCCCn4ccnc4)cc32)cc1,-1.66,3.92,10.5,2.3,5.99,6.1,16.5,0.41,3.98,2.34
c1ccc(Oc2ccc(Nc3ncc(-c4ccccc4)o3)cc2)cc1,2.28,2.6,2.98,0.12,1.44,0.99,3.43,0.99,2.91,1.43
CN1CCN(CCCNc2nc3ccc(Oc4ccc(NC(=O)Nc5cc(C(F)(F)F)ccc5F)cc4)cc3[nH]2)CC1,0.86,0.68,5.07,9.94,53.8,-0.25,4.81,2.56,5.75,2.88
Fc1ccc(-c2ncn(CCCN3CCOCC3)c2-c2ccncc2)cc1,-1.02,-0.04,2.36,1.37,1.99,0.29,-6.97,-0.82,-1.72,-2.6
CCc1cccc(CC)c1/C=C/c1cncc(C(=O)NC)c1,-0.49,4.18,7.25,1.3,3.17,5.96,10.2,1.3,2.37,1.94
CCC(=O)Nc1ccc(C)c(-c2ccc(C(=O)NCC3CC3)cc2)c1,0.67,3.13,2.28,4.73,6.22,-0.12,6.35,0.66,1.34,2
COc1ccc(-c2ccc3c(NC(=O)C4CC4)n[nH]c3n2)cc1,-2.02,0.87,2.47,2.75,5.88,1.34,12,0.32,1.42,-0.67
NC(=O)c1cc(-c2ccc(F)cc2)cc(-c2ccncc2)c1N,1.28,2.88,5.71,4.39,3.08,3.42,7.48,0.31,-0.36,2.33
COc1cccc(/C=N/Nc2ncnc3c2cnn3-c2cccc(OC)c2)c1,0.04,4.1,4.79,5.3,4.37,0.36,3.79,1.06,3.32,1.54
O=C(Nc1n[nH]c2cc(-c3ccccc3)ccc12)C1CC1,1.22,7.27,16.4,1.86,3.48,3.15,7.79,0.74,3.97,2.59
CCS(=O)(=O)c1ccc(OC)c(Nc2ncc(-c3cccc(-c4ccccc4F)c3)o2)c1,1.23,2.94,12.7,3.06,19,14.1,61.8,1.02,7.85,6.39
Cc1ccc(NC(=O)c2ccoc2)cc1-c1ccc(C(=O)NCC2CC2)cc1,-2.99,0.28,3.18,1.56,3.38,0.21,5.38,0.62,0.64,2.04
